This note sets out measurements from PubChem BioAssay (NCI).

About 83,000 compounds went through this panel and 20% of them were active in at least one assay; those are over-represented in the sample as a whole.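 Treatment: one concentration, 48 hours, 96-well format. Scoring: percent growth, with anything below 10 considered active.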 Unmarked numbers belong to inactive results. Calls of active or inactive are those of the source.

Assay in all cases: NCI-60 one-dose screen, 48 h (100 = growth as untreated, 0 = no growth, -100 = all killed)
Conditions in all cases: 10 µM unless noted

Experiment [1] relates to T-47D breast.
The subject of experiment [2] is BT-549 breast.
Experiment [3] relates to MDA-MB-435 melanoma.
Experiment [4] relates to SW-620 colon.
Experiment [5] has as its system MCF7 breast.
Experiment [6] deals with HCT-116 colon.
The subject of experiment [7] is HCC-2998 colon.
In experiment [8] the test system is KM12 colon.

As for `NC(N)=NC1CCCCC1`, the growth in experiment [1] is 103%; in experiment [2], 105%; in experiment [3], 104%; in experiment [4] it was 100%; in experiment [5] it was 96.4%; in experiment [6] it was 98.6%. Besides, the growth in experiment [7] is 104%; in experiment [8], -69% (active).

For `O=C1NN(C(=O)c2ccccc2)C(c2ccc(Cl)c(Cl)c2)=C/C1=C\c1ccccc1[N+](=O)[O-]`, the growth in experiment [1] was 27.6% [6.75 µM]; in experiment [2], -7.17% [6.75 µM] (active); in experiment [3], 58.5% [6.75 µM]; in experiment [4], 13.7% [6.75 µM]; in experiment [5], 8.91% [6.75 µM] (active); in experiment [6] it was 5.02% [6.75 µM] (active). In addition, the growth in experiment [7] was -20.5% [6.75 µM] (active); in experiment [8], 4.6% [6.75 µM] (active).

On to `C[N+](C)(C)CCCCCCCCCC[N+](C)(C)C`, for which the growth is 88.6% in experiment [1]; 78.7% in experiment [2]; 103% in experiment [3]; 95.8% in experiment [4]; 91% in experiment [5]; 106% in experiment [6]. Besides, the growth in experiment [7] was 105%; in experiment [8], 103%.

Turning to `O=C1/C=C/[C@@H](O)[C@@H]2C[C@@H](O)C[C@H]2/C=C/CCC[C@H]([C@@H](O)CO)O1`, the growth in experiment [1] was 81.8%; in experiment [2], 75.8%; in experiment [3] it was 83%; in experiment [4], 104%; in experiment [5], 45.1%; in experiment [6], 93.8%. The growth is 84.6% in experiment [7] and 63.5% in experiment [8].

In the case of `O=[N+]([O-])c1ccc(N/N=C\c2ccc(O)cc2O)nc1`, the growth in experiment [1] is 38.5%; in experiment [2], 38%; in experiment [3] it was 45%; in experiment [4], 56.4%; in experiment [5], 27.4%; in experiment [6], 21.3%. Also, the growth in experiment [7] was 10.6%; in experiment [8], 29.2%.

In the case of `C=C(COC(C)=O)[C@H]1CC/C(C)=C/CC/C(C)=C/CC[C@@]2(C)O[C@H]2C1`, the growth in experiment [1] was 109%; in experiment [2] it was 105%; in experiment [3], 113%; in experiment [4], 112%; in experiment [5] it was 91.1%; in experiment [6], 98.2%. The figures for the growth in experiment [7] and in experiment [8] were 112% and 98.6%, respectively.

For `COC(=O)[C@@H](Cc1c[nH]c2ccccc12)NC(=O)/C=C/c1ccccc1`, the growth in experiment [1] is 32.2%; in experiment [2] it was -0.499% (active); in experiment [3], -84.3% (active); in experiment [4] it was 27.5%; in experiment [5] it was 19.6%; in experiment [6], 16.8%. In addition, the growth is 66% in experiment [7] and 27.3% in experiment [8].

In the case of `Fc1ccc(-c2nc(-c3ccc(-c4nc5ccc(F)cc5[nH]4)cc3)no2)cc1`, the growth was 62.8% in experiment [1]; 60.1% in experiment [2]; 68.2% in experiment [3]; 64.7% in experiment [4]; 52.5% in experiment [5]; 73% in experiment [6]. For the same compound, the growth in experiment [7] is 82.2%; in experiment [8], 60.5%.

Consider `S=C(Cc1ccccc1)N1CCN(c2ccccc2Cl)CC1`, for which the growth in experiment [1] is 94.4%; in experiment [2], 96.6%; in experiment [3], 104%; in experiment [4], 103%; in experiment [5] it was 110%; in experiment [6] it was 88.2%. Further, the growth is 101% in experiment [7] and 94.5% in experiment [8].

Consider `Clc1cc2nc(-c3ccccc3)c(-c3ccccc3)nc2cc1Cl`, for which the growth in experiment [1] is 76.6%; in experiment [2], 118%; in experiment [3], 108%; in experiment [4] it was 89.7%; in experiment [5], 78.1%; in experiment [6] it was 84.8%. Further, the growth in experiment [7] is 94.1%; in experiment [8] it was 92%.

In the case of `COc1cnc2c(c1)C(=O)c1c-2n(CCCNC(C)C)c(=O)c2cc(Cl)ccc12`, the growth in experiment [1] was -84.3% (active); in experiment [2] it was 30.9%; in experiment [3], -94.6% (active); in experiment [4], -81.7% (active); in experiment [5], -58.6% (active); in experiment [6] it was -92.4% (active). For the same compound, the figures for the growth in experiment [7] and in experiment [8] were -52.1% (active) and -71.7% (active), respectively.

Consider `COc1ccc(/C=C/c2nc3ccccc3c(=O)n2-c2ccc(C#Cc3ccc(C(C)(C)C)cc3)cc2C)c(OC)c1`, for which the growth in experiment [1] is 85.5%; in experiment [2], 99.4%; in experiment [3], 91.8%; in experiment [4], 86.7%; in experiment [5], 105%; in experiment [6], 69%. Also, the figures for the growth in experiment [7] and in experiment [8] were 97.2% and 88.1%, respectively.

In the case of `CN(C)N1C(=O)c2c(Cl)c(Cl)c(Cl)c(Cl)c2C1=O`, the growth in experiment [1] is 93%; in experiment [2] it was 129%; in experiment [3], 114%; in experiment [4], 108%; in experiment [5], 95.7%; in experiment [6], 101%. For the same compound, the growth is 102% in experiment [7] and 113% in experiment [8].

For the compound `O=C(NCCN1CCCC1)n1cc(-c2ccncc2)c(-c2cc(O)cc(Cl)c2)n1`, the growth is 98% in experiment [1]; 111% in experiment [2]; 57.3% in experiment [3]; 115% in experiment [4]; 96.2% in experiment [5]; 75.3% in experiment [6]. Besides, the growth was 122% in experiment [7] and 108% in experiment [8].

On to `CCSCC1CC(O)(c2ccccc2)C(c2ccccc2)C(c2ccc(F)cc2)O1` (stereo unspecified), for which the growth in experiment [1] was -17.5% (active); in experiment [2], -12.1% (active); in experiment [3], -18.8% (active); in experiment [4] it was -25.8% (active); in experiment [5], 1.86% (active); in experiment [6] it was -31.2% (active). Besides, the growth was 2.23% (active) in experiment [7] and -9.64% (active) in experiment [8].

As for `COc1ccc(CNc2c3ccccc3nc3ccc(OC)cc23)cc1`, the growth was 34.2% in experiment [1]; 43% in experiment [2]; 19% in experiment [3]; 15.8% in experiment [4]; -29.8% (active) in experiment [5]; 12.7% in experiment [6]. The growth is -57.6% (active) in experiment [7] and 27.6% in experiment [8].

In the case of `Cc1cc(-c2ccccc2)on1`, the growth in experiment [1] is 96%; in experiment [2] it was 119%; in experiment [3], 107%; in experiment [4] it was 109%; in experiment [5], 106%; in experiment [6], 101%. In addition, the growth in experiment [7] is 111%; in experiment [8] it was 106%.
